TGFb inhibitor: blocks TGF-b signaling; HepG2 CAGA-GFP TGF-b/SMAD3 reporter, GFP fluorescence, 18 h; TGF-beta stimulated, 500 pg/mL final; Potency, µM (top dose mostly 46.1 µM), for inactives: at the top dose activity, negative = inhibition, actives largely listed as inhibitors; 1.2% of 410,000 active; note: % is set by controls: 0 for no effect and ±100 for the full control effect; nearly all actives have a fitted effect of over 65% in size
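HEPG2 CAGA-GFP reporter cells (1000/well, DMEM with 1% FBS) received compounds, then recombinant TGF-beta at 500 pg/mL final for 18 hours at 37 degrees C. Per-cell GFP summed per well was normalised to unstimulated and stimulated DMSO controls before curve fitting.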
HepG2 tox: counter-screen for TGF-b inhibitors: cytotoxicity in HepG2 cells; HepG2 CAGA-GFP viability, ATP luminescence, 18 h; Potency, µM (doses to about 46.1 µM), without a hit: at the highest dose activity change, negative = cytotoxicity, most hits filed as cytotoxic; 0.76% of 410,000 active; AID 588856
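HepG2 CAGA-GFP cells (1000/well, DMEM with 1% FBS) received compound, then TGF-beta at 500 pg/mL final, and were incubated 18 hours at 37 degrees C. Viability was read by CellTiter-Glo luminescence. Media-only wells were set as complete cell-killing and DMSO as no toxicity.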
ATXN viability: viability counter-screen for ATXN expression inhibitors; Potency, µM (titrated, usually from 56.7 µM), most hits filed as cytotoxic; 0.49% of 400,000 active; S2 cells (HEK-293 line with an ATXN2-luciferase reporter) viability, CellTiter-Fluor protease fluorescence, 24 h; note: nearly all actives have a fitted effect of over 40% in size
ATXN2 expr inh: ATXN2 expression inhibition | HEK-293 ATXN2-luciferase reporter, luminescence, 24 h | Potency, µM (series often up to 57 µM), inactives show at the highest dose activity change, negative = inhibition, hits mostly inhibitors | 0.72% of 360,000 active; note: % is set by controls: 0 for no effect and ±100 for the full control effect; nearly all actives have a fitted effect of over 55% in size
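qHTS (up to 57 uM final) was run with 24 h compound exposure of reporter cells at 37 °C. Each well was multiplexed: SteadyGlo luminescence measured ATXN2-luciferase expression after a fluorogenic Gly-Phe-AFC viability readout (25 uM final).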
An asterisk follows results filed as active; i = inactive; ? = inconclusive; / = not tested or not shown; ! = not confirmed by another sample. Shown are actives, neighbours in structure and some others; about 2.3% of the full set was active somewhere. Calls come from the whole dose curve; as a rule, active = well fitted curve in the direction sought with a large enough effect; inconclusive = small, poorly fitted or top-dose-only effect, or another doubt; inactive = no such curve, though single readings can be large; an effect the other way counts as inactive or inconclusive. Potency is the fitted concentration of half-maximal effect.

SMILES | TGFb inhibitor | HepG2 tox | ATXN viability | ATXN2 expr inh
COc1ccc(CC(N)c2csc(NC(=O)Nc3cc(OC)ccc3OC)n2)cc1 (centres undefined) | ? | -63% | ? | ?
CCCCn1nnnc1C(c1cc2ccccc2o1)N1CCN(c2cc(C)nc3ccccc23)CC1 (centres undefined) | / | / | 4.5µM* | ?
CCc1ccc(NC(=O)C2=CC(c3cccs3)=NS(=O)(=O)N2C)cc1 | 13µM*! | -26% | i | -2%
COc1ccc(C=NNc2nc3ccccc3s2)cc1 | -2% | -27% | i | -59%
COc1ccc(S(=O)(=O)N2CCC[C@H]2C(=O)N2CCC[C@H]2C(=O)NCc2ccc(F)cc2F)cc1C | / | / | 25µM* | ?
O=C(COc1ccc2ccccc2c1)N1c2ccccc2Sc2ccccc21 | -1% | -33% | i | -11%
O=C(CCl)N(O)c1ccc(C=Cc2ccccc2)cc1 | ? | -71% | 6.7µM* | ?
CN(C)CCC(=O)c1cccc(Br)c1 | 14µM* | 11µM* | ? | /
O=c1c2ccccc2sn1-c1cc(S(=O)(=O)N2CCOCC2)ccc1N1CCCC1 | -27% | -9% | i | -12%
COc1ccc(/C=C/C(=O)Nc2ccc3nc4c(c(Nc5ccccc5OC)c3c2)CCCC4)cc1 | 7.1µM* | -84% | / | /
O=C(C=CC=Cc1ccc2c(c1)OCO2)N1CCCCC1 | / | / | / | 46%
NC(=O)NC(Cc1ccccc1)C(=O)NCC1(N2CCCCC2)CCCCC1 (centres undefined) | -3% | 3.5µM* | i | 2%
Cc1ccc(NC(=S)Nc2ccc(OC(F)F)c(Cl)c2)cc1Cl | 18µM* | -45% | i | ?
O=C1C(Cl)=C(NCCc2ccccc2)C(=O)c2ccccc21 | ? | -41% | i | 32µM*
CCOc1ccc2nc(C)cc(Nc3cccc([N+](=O)[O-])c3)c2c1 | ? | -101% | / | 28µM*
CCN1CCN(Cc2ccc(NC(=O)c3cc(NC(=O)c4cnn(-c5ccccc5)c4N)cc(OC)c3)cc2C(F)(F)F)CC1 | ? | -79% | 25µM* | ?
CC(=Cc1ccccc1)C(=O)c1ccccc1 | -8% | -1% | i | /
COc1cccc(-c2sc3ccc(OC)cc3c2-c2ccc(OCCN(C)C)cc2)c1 | ? | 14µM* | ? | ?
CC1CCC(C(=O)N(c2cc(C#CC(C)(C)C)sc2C(=O)O)C2CCC(O)CC2)CC1 (centres undefined) | / | / | / | 14%
CCOc1ccc(C(NC(C)=O)c2cc(Cl)c3cccnc3c2O)cc1 (centres undefined) | 3.2µM* | -59% | / | /
COc1ccc(-c2cc(N)n(S(=O)(=O)c3ccc(C)cc3)n2)c(OC)c1 | -9% | -23% | i | -7%
CC[C@]12c3[nH]c4cc(-c5ccco5)ccc4c3CCN1C(=O)[C@@H](CC(=O)NCc1ccco1)C[C@@H]2C(=O)N1CCN(C(=O)c2ccco2)CC1 | ? | -4% | i | 5%
O=C(CNC(=O)c1ccccc1)NCC(=O)OCC(=O)c1ccc2ccccc2c1 | -2% | -14% | / | /
CN(C(=O)C1CCCN(c2ncnc3c2nc2n3CCCCC2)C1)c1cccc(Cl)c1 (centres undefined) | ? | -23% | i | -33%
COc1ccc(Nc2cc(C(=O)NCCCN3CCN(c4ccccc4F)CC3)c3ccccc3n2)c(OC)c1 | 11µM* | -44% | / | /
SMILES | TGFb inhibitor | HepG2 tox | ATXN viability | ATXN2 expr inh
CN[C@@H](C)C(=O)N[C@H]1CN(C(=O)CC(C)C)CC[C@H]2CC[C@@H](C(=O)NC(c3ccccc3)c3ccccc3)N2C1=O | / | / | / | -3%
CCCNC(=O)Cn1c(SCc2ccccc2C)nc2ccncc21 | 7% | -6% | / | /
Cc1ccc(/C=N/Nc2nncc(-c3ccccc3)n2)o1 | 5% | 16% | i | 37%
Cc1cnc(NC(=O)c2ccc3c(c2)OCCO3)s1 | -11% | -47% | ? | 2.2µM*
CCOC(=O)c1c(-c2ccccc2)oc2ccc(OC(C)C(=O)O)cc12 (centres undefined) | 0% | 15% | i | -12%
COc1cccc2c1C(=O)c1c(O)c3c(c(O)c1C2=O)C[C@@](O)(C(=O)CO)C[C@@H]3O[C@H]1C[C@H](N)[C@H](O[C@@H]2CCCCO2)[C@H](C)O1 | / | / | 16µM* | 0.4µM*
